# Bioassay records as filed in PubChem.
# Rows were chosen to be rich in hits. Some 1.6% of all compounds tested hit in one or more screens of this group.
# KCNQ2 block – KCNQ2 (rat) channel inhibition. CHO-K1 KCNQ2, FluxOR thallium flux, 20 min; hits give low values. B-score at 10 µM. 310,000 tested, 1.1% active. AID 2156;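 active means fluorescence ratio B-score at most minus 3 library SDs, with starting brightness B-score within 2 library SDs, cut at about -5.5 in these data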
# Target sequence (O88943 whole entry, looked up): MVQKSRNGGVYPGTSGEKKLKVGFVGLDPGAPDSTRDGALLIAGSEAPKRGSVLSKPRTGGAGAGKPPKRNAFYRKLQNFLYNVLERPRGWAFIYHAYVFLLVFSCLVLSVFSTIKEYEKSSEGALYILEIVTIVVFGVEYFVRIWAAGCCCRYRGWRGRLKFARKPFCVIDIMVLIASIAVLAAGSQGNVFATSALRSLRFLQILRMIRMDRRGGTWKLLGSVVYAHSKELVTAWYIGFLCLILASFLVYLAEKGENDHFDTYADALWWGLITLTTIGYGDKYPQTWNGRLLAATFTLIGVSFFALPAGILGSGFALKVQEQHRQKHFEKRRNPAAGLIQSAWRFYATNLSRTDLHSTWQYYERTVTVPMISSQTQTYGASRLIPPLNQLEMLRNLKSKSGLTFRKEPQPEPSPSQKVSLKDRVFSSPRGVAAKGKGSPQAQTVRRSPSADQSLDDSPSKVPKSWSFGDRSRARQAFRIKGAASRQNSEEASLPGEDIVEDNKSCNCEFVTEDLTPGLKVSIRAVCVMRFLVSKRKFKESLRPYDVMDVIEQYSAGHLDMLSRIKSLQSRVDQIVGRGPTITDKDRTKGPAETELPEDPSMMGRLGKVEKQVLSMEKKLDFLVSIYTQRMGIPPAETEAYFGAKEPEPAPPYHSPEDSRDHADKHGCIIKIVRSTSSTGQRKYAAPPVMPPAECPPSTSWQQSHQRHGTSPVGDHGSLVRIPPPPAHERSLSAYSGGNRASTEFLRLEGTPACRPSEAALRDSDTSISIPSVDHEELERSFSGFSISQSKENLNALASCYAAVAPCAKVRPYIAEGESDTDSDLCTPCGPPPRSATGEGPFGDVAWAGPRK
# KCNQ2 enhance – enhances the rat KCNQ2 potassium channel. 310,000 tested, 0.54% active. AID 2239. CHO-K1 KCNQ2, FluxOR thallium flux fluorescence; hits give high values. O88943. B-score at 10 µM;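 active means fluorescence ratio B-score at least 3 SD of library B-scores, with initial fluorescence B-score within 3 of them, cut at about 5.3 in these data; same plate scores as AID 2156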;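 further: B-score of peak minus minimum over baseline fluorescence ratio after K+ and Tl+ stimulus; positive B-score means potentiation of KCNQ2 with more thallium influx and brighter signal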
# Numbers without * were called inactive; i = inactive; / = no result shown.
SMILES,KCNQ2 block,KCNQ2 enhance
CC(C)CN(/C=N/c1sc2c(c1C#N)CCCCC2)CC(C)C,-6.2*,-6.2
Cc1occc1-c1nnc(SCC(=O)c2ccc(F)cc2)n1Cc1ccco1,i,/
Cc1ccc(/C=C/C(=O)N2CCN(c3ncccn3)CC2)o1,i,8.9*
COc1cccc(N2CCN(c3ncnc4c3[nH]c3ccc(F)cc34)CC2C)c1 (stereo not drawn),-11*,-11
CC(C)N1CCc2c(sc(NC(=O)c3cc(-c4cccs4)nc4ccccc34)c2C(N)=O)C1,-6.4*,-6.4
Cc1cccc(C)c1NC(=O)c1nc(S(=O)(=O)Cc2ccccc2)ncc1Cl,i,/
Cc1ncc(CN2CCC(n3nccc3NC(=O)c3ccccc3)CC2)s1,i,/
O=C(NC(=S)Nc1ccc(Cl)cc1)c1cncc(Br)c1,i,2.9
COc1ccc(CN2CCC(C(=O)c3cccc(Cl)c3)CC2)cc1,i,0.01
Cn1c(=O)c2c(SCC(=O)N3CCCC3)nc(-c3ccccc3)nc2n(C)c1=O,i,2.4
Cc1cc(C)nc(SCCn2c(N3CCOCC3)nc3c2c(=O)[nH]c(=O)n3C)n1,i,/
CCN1CCc2c(OCc3ccccc3)cccc2C1=O,i,3
COc1ccc(-n2nc3c(c2NC(=O)c2ccc(S(=O)(=O)N4CCOCC4)cc2)CS(=O)C3)cc1 (stereo not drawn),i,/
Cc1cccc(C(=O)Nc2nsc(N)n2)c1,i,/
Cc1ccc(S[C@@H](CCN2CC[C@H](C(C)(C)C)CCC2=O)c2ccccc2)cc1,-5.8*,-5.8
CCOc1ccccc1CN1CCNC(=O)C1CC(=O)NCc1cc(C)n(C)n1 (stereo not drawn),i,/
Cc1ccc(NC(=O)C[n+]2ccccc2)cc1C,i,0.86
Cc1cc(C)c2nc(N(CCN(C)C)C(=O)c3ccc4ccccc4c3)sc2c1,-6*,-6
O=C(NCC1CCCC(CNC(=O)N2CCc3ccccc32)C1)N1CCc2ccccc21 (stereo not drawn),-5.8*,-5.8
O=C(NCC(=O)N1CCCC(C(F)(F)F)C1)c1ccc(Oc2ccccc2)cc1 (stereo not drawn),i,1.4
CCN1C(=O)C(CC(=O)Nc2ccc(F)cc2)N(CCc2ccc(OC)cc2)C1=S (stereo not drawn),-6.7*,-6.7
CCOC(=O)/C(=N/Nc1ccccc1)Sc1nnc(CCc2ccccc2)n1-c1ccccc1,i,/
Cc1cc(C)c2nc(NNC(=O)c3ccc(S(=O)(=O)N4CCCC(C)C4)cc3)sc2c1 (stereo not drawn),i,1.8
NNC(=O)c1nc(-c2ccccc2)cc(-c2ccccc2)n1,i,0.94
Cc1cccc(N2CCN(C(=O)c3ccccc3OCc3c(C)noc3C)CC2)c1C,i,/
SMILES,KCNQ2 block,KCNQ2 enhance
Cc1ccn2c(=O)nc(SCC(=O)N3CCCCC3)nc2c1,i,0.08
Cc1cccc(OCC(=O)Nc2nnc(S(=O)(=O)N3CCCCCC3)s2)c1,i,1.5
Cc1ccc(-n2nnnc2SCC(=O)NC2CCCc3ccccc32)c(C)c1 (stereo not drawn),-6.5*,-6.5
CCOC(=O)c1c(-c2cccs2)csc1NC(C)=O,i,/
COc1cc2c(cc1OC)CN(CC(=O)NC(=O)NC1CCCCC1)CC2,i,/
O=C(CSCc1ccc(Br)cc1)NCCc1ccccc1,-5.5*,-5.5
COc1ccc(CCNCC(O)c2ccccc2)cc1 (stereo not drawn),i,0.85
CCOC(=O)Cc1csc(NC(=O)Nc2cccc(OC)c2)n1,i,/
COc1ccc(S(=O)(=O)N2CCCC2C(=O)NCc2ccccc2Cl)cc1 (stereo not drawn),i,/
O=C1CCCCN1CCC(=O)N1CCCC(Nc2ccccc2)C1 (stereo not drawn),i,1.5
O=C(Nc1ccc(O)c(C(=O)O)c1)Oc1ccccc1,i,/
COc1cccc(CN(C)C(=O)CCN(c2ccccc2)S(=O)(=O)c2ccc(C)cc2)c1OC,i,/
CCc1cc(/C(Cc2ccccn2)=N\O)c(O)cc1O,i,/
O=C1CN(c2ccccc2)C(=S)N1C(=O)c1ccc(Br)cc1,-5.8*,-5.8
NS(=O)(=O)c1ccc(NC(=O)CSc2cn[nH]n2)cc1,i,/
COc1ccc(CC(=O)N/N=C\c2cc(Br)c(O)c(Br)c2)cc1,i,1.3
O=C(Cc1ccc(Cl)cc1)NC1CCCN(Cc2ccccc2F)C1 (stereo not drawn),i,2.4
CN1c2ccccc2C(C)(C)C12C=Nc1c(ccc3ccccc13)O2 (stereo not drawn),-5.7*,-5.7
O=C(O)c1ccc(CSCc2c(F)cccc2Cl)o1,i,1.2
Cc1ccc(S(=O)(=O)NCC(=O)Nc2cccc([N+](=O)[O-])c2)cc1,i,0.34
COc1ccc(NS(=O)(=O)c2cccc(C(=O)NCCCn3ccnc3)c2)cc1,i,0.19
O=C(Nc1ccc(OCc2ccccc2)cc1)c1ccccc1,i,/
CC1(C)Cc2c(C#N)c(N3CCCC3)nc(-c3ccco3)c2CO1,-9.1*,-9.1
O=c1c2c3c(sc2ncn1/N=C/c1ccc([N+](=O)[O-])o1)CCCC3,i,/
COc1ccc(Oc2cnc3ccccc3n2)cc1,-6*,-6
SMILES,KCNQ2 block,KCNQ2 enhance
Cc1ccc(S(=O)(=O)N(C)c2ccc(C(=O)NCC(c3cccs3)N3CCOCC3)cc2)cc1 (stereo not drawn),i,/
N#Cc1c(NCCCO)nc(-c2ccco2)c2c1CCCC2,i,0.3
O=C(CCN1CCCCC1)c1ccccc1,i,/
CCOC(=O)c1ccc(S(=O)(=O)N2CCN(CC(=O)NC(=O)NC3CCCCC3)CC2)cc1,-5.6*,-5.6
CCN(CC)CCOc1ccc(/C(=C(\Cl)c2ccccc2)c2ccccc2)cc1,-7.6*,-7.6
CC1CCN(CCCNC(=O)C2CC(=O)N(CCc3ccccc3)C2)CC1 (stereo not drawn),i,0.73
Cc1ccc(C(=O)NCC(c2ccco2)N2CCc3ccccc32)cc1C (stereo not drawn),-6.2*,-6.2
O=C(CN(C(=O)c1cc2c(s1)CCC2)C1CCCC1)NCc1cccs1,-7.1*,-7.1
O=C(O)C1CCCN(S(=O)(=O)c2ccc(-c3ccc(=O)[nH]n3)s2)C1 (stereo not drawn),i,0.59
COc1ccc(C(=S)N2CCOCC2)cc1OS(=O)(=O)c1ccccc1[N+](=O)[O-],-6.7*,-6.7
CC(C)C[C@H](NC(=O)NC1CCCc2ccccc21)C(=O)O (stereo partly drawn),i,/
CCCOc1ccc(C(=O)N/N=C/c2c[nH]c3ccc(Br)cc23)cc1,i,0.13
CCOC(=O)c1ccc(N2CCN(c3ccccc3F)CC2)c(NC(=O)Nc2ccccc2)c1,-6.3*,-6.3
Cc1ccc(/C(N)=N/OC(=O)Cc2ccccc2)cc1,i,/
COC(=O)C(CC(=O)c1ccc(Cl)cc1)c1ccc(C)cc1 (stereo not drawn),-6.5*,-6.5
COc1cc(Br)cc(CNc2ccc(F)c([N+](=O)[O-])c2)c1O,i,/
CCCCCC(=O)Nc1cccc2ccccc12,i,5.7*
CC(OC(=O)c1ccccc1NS(=O)(=O)c1cccc(C(F)(F)F)c1)C(=O)N(C)Cc1ccccc1 (stereo not drawn),-6.5*,-6.5
O=C(COc1cc2oc(=O)cc(-c3ccccc3)c2cc1Cl)NCc1ccccn1,i,1.1
Cc1cccc(/C=N/NC(=O)c2cc(Br)ccc2OCc2ccccc2)n1,-5.9*,-5.9
CNC(=O)c1sccc1SCc1ccc(Cl)cc1Cl,i,/
